Assay results published in PubChem BioAssay (NCI).
Compounds without any hit were thinned out: in the full panel of roughly 83,000, 20% have a hit.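 The test compound was applied at a single concentration to cells in 96-well plates for 48 hours, and percent growth was recorded.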 Calls of active or inactive are those of the source. Rule for the calls: active = growth percent below 10; inactive = the rest.

Tested on: SNB-19 CNS
Assay: NCI-60 one-dose screen, 48 h (100 = growth as untreated, 0 = no growth, -100 = all killed)
Conditions: 10 µM unless noted

Row | SMILES | growth
1 | N#Cc1c(N)nc2c(nnn2-c2cccc(C(F)(F)F)c2)c1N | 93.1% (inactive)
2 | CN(C)CN1CCN(c2ccc3nc(-c4ccc5nc(-c6ccc(C(F)(F)F)cc6)[nH]c5c4)[nH]c3c2)CC1 | 69.6% (inactive)
3 | COC(=O)Nc1nc2ccc(C(=O)C3CC3)cc2[nH]1 | 13.5% (inactive)
4 | CC1(C)N=C(N)N=C(N)N1c1ccc(Cl)c(Cl)c1 | 40.3% (inactive)
5 | O=C1NC(=S)S/C1=C\N1N=C(c2ccc(Cl)cc2)CC1c1ccc(F)cc1 (centres undefined) | 81.7% (inactive)
6 | Cc1nc(Nc2ccc(NC(=S)Nc3ccccc3)cc2)nc2nc(Nc3ccc(S(=O)(=O)O)cc3)[nH]c(=O)c12 | 96.2% (inactive)
7 | CCOc1cc(N)ccc1C(=O)NCCCN(CC)CC | 102% (inactive)
8 | NC(N)=N/N=C(/c1ccccc1)c1ccccc1F | 30.9% (inactive)
9 | CC(c1ccc(-n2cccn2)cc1)c1cnc(N2CCc3ccc(C(N)=O)cc3C2)s1 (centres undefined) | 85.4% (inactive)
10 | CC(/C=N/NC(=O)c1cc(-c2ccco2)[nH]n1)=C\c1ccccc1 | 100% (inactive)

Tested on: U251 CNS
Assay: as above
Conditions: 10 µM unless noted

Row | SMILES | growth
11 | Fc1ccc(Nc2nc3nonc3nc2Nc2ccc(F)cc2)cc1 | -6.58% (active)
12 | COc1cc(C2CC(c3ccc(Nc4nc(Nc5ccc(F)cc5)nc(Nc5ccc(Cl)cc5)n4)cc3)=NN2C(C)=O)cc(OC)c1OC (centres undefined) | 62.6% (inactive)
13 | c1ccc2[nH]c(SSc3nc4ncncc4[nH]3)nc2c1 | 54% (inactive)
14 | COc1cccc(CCC2CCCN(c3cc(C)nc(N)n3)C2)c1 (centres undefined) | 15% (inactive)
15 | COc1cc(C2C=C(c3cccc(NC(C)=O)c3)Nc3ncnn32)cc(OC)c1OC (centres undefined) | 25.4% (inactive)
16 | Cc1c(C(=O)O)nnn1-c1nccs1 | 92.1% (inactive)
17 | CC(C)c1ccc(C(=O)OC(=O)c2ccc(C(C)C)cc2)cc1 | 91.2% (inactive)
18 | c1ccc(-c2oc3ccccc3c2-c2ccccc2)cc1 | 95.9% (inactive)
19 | C=CC(=O)Nc1cccc(C)c1Nc1cc(-c2cccnc2Cc2c(C)c(OC)cc(OC)c2C)ncn1 | -16.1% (active)
20 | Clc1ccc2[nH]c3c(NCCCN4CCOCC4)ncnc3c2c1 | 69.6% (inactive)
21 | CCCCCCCC/C=C\CCCCCCCC(=O)Oc1cccc2cccnc12 | 91% (inactive)
22 | CCN(CC)CCCNC(=O)c1ccc(N)cc1O | 99% (inactive)
23 | CC(C)n1nc(C#Cc2cccc(O)c2)c2c(N)ncnc21 | -37.1% (active)
24 | CSc1ccc(Cl)c(C(=O)Nc2sccc2C(N)=O)c1 | 94.3% (inactive)
25 | COc1ccc(NC(=O)c2cccc(-c3cc(=O)c4c(O)c(OC)c(OC)cc4o3)c2)cc1 | 73.2% (inactive)
26 | CC(C)OCCCNCC(=O)Nc1ccc(S(=O)(=O)c2ccc(NC(=O)CNCCCOC(C)C)cc2)cc1 | 85.6% (inactive)
27 | COc1cc(/C=C/C(=O)c2cccc(-n3cc(-c4ccccc4)[nH]c3=O)c2)cc(OC)c1OC | -78.6% (active)
28 | C[C@@H]1C(=O)N(C[C@H](Cc2ccccc2)NC(=O)OCc2ccccc2)[C@]1(Cc1ccccc1)C(=O)OC(C)(C)C | 63.2% (inactive)
29 | Oc1ccccc1-c1nc2ccccn2c1NCCN1CCOCC1 | 97% (inactive)
30 | COc1ccc(/C(C)=C(\c2ccc(Cl)cc2)c2ccc(OCCCN(C)C)cc2)cc1F | 38.5% (inactive)

Row | SMILES | growth
31 | COc1cc2ccccc2cc1C(=O)NC(=S)Nc1ccc(-c2nc3ccccc3[nH]2)cc1 | 75.2% (inactive)
32 | O=[N+]([O-])c1ccc2[nH]cc(-c3c4ccsc4cc4[nH]c5ccc([N+](=O)[O-])cc5c34)c2c1 | 6.49% (active)
33 | CCOC(=O)c1nnn(C(Cc2ccccc2Cl)C(=O)OCC)c1C (centres undefined) | 96.1% (inactive)
34 | Cc1nc(Nc2ccccn2)sc1C(=O)/C=C/c1ccc(Br)cc1 | 59.8% (inactive)
35 | CN(C)c1ccc(/C=C/c2c(F)cccc2F)cc1 | 89.9% (inactive)
36 | N#Cc1c(-c2ccc(C(F)(F)F)cc2)cc(N2CC(O)C2)n2c1nc1ccccc12 | 40.2% (inactive)
37 | O=C1c2ccccc2C(=O)c2cc(Cn3cc[n+](Cc4ccc5ccccc5c4)c3)ccc21 | 85.8% (inactive)
38 | O=C(CC12CC3CC(CC(C3)C1)C2)NCCOCCOCCOCCNC(=O)c1cc2c(o1)C(=O)c1ccccc1C2=O | -19.6% (active)
39 | Oc1[nH]c2ccccc2c1/C=c1/cc2c(c(-c3ccc(F)cc3)n1)=Nc1ccccc1-2 | -57.8% (active)
40 | N#Cc1c(N)nc2c(nnn2-c2cccc(C(F)(F)F)c2)c1N | 85.2% (inactive)
41 | CN(C)CN1CCN(c2ccc3nc(-c4ccc5nc(-c6ccc(C(F)(F)F)cc6)[nH]c5c4)[nH]c3c2)CC1 | 60% (inactive)
42 | COC(=O)Nc1nc2ccc(C(=O)C3CC3)cc2[nH]1 | 12.8% (inactive)
43 | CC1(C)N=C(N)N=C(N)N1c1ccc(Cl)c(Cl)c1 | 30.1% (inactive)
44 | O=C1NC(=S)S/C1=C\N1N=C(c2ccc(Cl)cc2)CC1c1ccc(F)cc1 (centres undefined) | 68.7% (inactive)
45 | Cc1nc(Nc2ccc(NC(=S)Nc3ccccc3)cc2)nc2nc(Nc3ccc(S(=O)(=O)O)cc3)[nH]c(=O)c12 | 110% (inactive)
46 | CCOc1cc(N)ccc1C(=O)NCCCN(CC)CC | 104% (inactive)
47 | NC(N)=N/N=C(/c1ccccc1)c1ccccc1F | 24.2% (inactive)
48 | CC(c1ccc(-n2cccn2)cc1)c1cnc(N2CCc3ccc(C(N)=O)cc3C2)s1 (centres undefined) | 78.3% (inactive)
49 | CC(/C=N/NC(=O)c1cc(-c2ccco2)[nH]n1)=C\c1ccccc1 | 96.7% (inactive)
